Assay results as given in PMC4336329 (PLoS ONE, 2015).
In all, about 310,000 compounds went through this assay and about 14,000 (4.5%) showed an effect of 50% or more. Effects have a minus sign here. Only a selection was taken, and strong results are over-represented in it overall.

target: human ether-à-go-go-related gene (hERG) potassium channel (human, UniProt Q12809); assay: primary screen, population patch clamp on CHO cells stably expressing hERG; higher = less effect of the substance
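Note: peak tail current of the secondary pulse compared with the same well before compound.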

Chain of human ether-à-go-go-related gene (hERG) potassium channel (Q12809 whole entry, looked up): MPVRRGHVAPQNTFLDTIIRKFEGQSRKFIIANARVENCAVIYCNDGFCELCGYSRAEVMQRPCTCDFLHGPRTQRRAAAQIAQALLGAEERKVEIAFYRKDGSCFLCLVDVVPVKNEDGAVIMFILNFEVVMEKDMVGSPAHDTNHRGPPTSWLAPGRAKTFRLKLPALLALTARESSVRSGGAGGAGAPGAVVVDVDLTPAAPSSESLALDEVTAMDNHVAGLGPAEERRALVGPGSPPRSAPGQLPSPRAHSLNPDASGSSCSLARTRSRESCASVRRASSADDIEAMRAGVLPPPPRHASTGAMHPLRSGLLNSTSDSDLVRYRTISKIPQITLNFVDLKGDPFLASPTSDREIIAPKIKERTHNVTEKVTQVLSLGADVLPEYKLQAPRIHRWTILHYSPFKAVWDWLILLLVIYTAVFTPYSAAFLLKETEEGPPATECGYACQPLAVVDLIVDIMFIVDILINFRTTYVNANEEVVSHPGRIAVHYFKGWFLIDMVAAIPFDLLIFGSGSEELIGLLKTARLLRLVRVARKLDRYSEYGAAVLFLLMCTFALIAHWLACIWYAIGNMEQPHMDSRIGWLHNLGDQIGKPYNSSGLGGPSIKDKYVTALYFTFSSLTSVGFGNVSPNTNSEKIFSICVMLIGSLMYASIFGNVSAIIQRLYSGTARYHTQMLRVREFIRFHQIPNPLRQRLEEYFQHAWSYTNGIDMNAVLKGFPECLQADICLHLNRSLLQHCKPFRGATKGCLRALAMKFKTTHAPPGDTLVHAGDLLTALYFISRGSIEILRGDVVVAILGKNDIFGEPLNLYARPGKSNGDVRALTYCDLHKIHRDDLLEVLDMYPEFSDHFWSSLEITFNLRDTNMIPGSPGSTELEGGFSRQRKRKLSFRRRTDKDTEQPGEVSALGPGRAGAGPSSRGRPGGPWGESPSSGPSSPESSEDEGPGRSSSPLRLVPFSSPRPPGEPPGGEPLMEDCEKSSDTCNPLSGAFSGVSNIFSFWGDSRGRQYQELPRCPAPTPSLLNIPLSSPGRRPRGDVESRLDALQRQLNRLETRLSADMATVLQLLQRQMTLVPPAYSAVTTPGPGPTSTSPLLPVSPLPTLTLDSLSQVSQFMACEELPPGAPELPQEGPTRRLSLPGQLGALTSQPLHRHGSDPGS

Compound | hERG current change (%, negative = inhibition) at 10uM [%]
O=C(CN(Cc1ccc(F)cc1)C(=O)c1csnn1)NCc1ccc2c(c1)OCO2 | -64.5
CC(C)(C)NC(=O)C(c1ccc(O)cc1)N(C(=O)CCC(=O)Nc1ccccn1)c1ccc(F)cc1 (centres unmarked) | 8.1
O=C(NCc1ccc(OC(F)(F)F)cc1)C1CC2Cn3c(nc4ccccc43)C2N1Cc1ccccc1 (centres unmarked) | -62.1
Cc1nc(CN(C)C(=O)C2CCC(=O)N(CCc3cccc(F)c3)C2)cs1 (centres unmarked) | -7.62
CCC(=O)c1ccc(N2CCN(C(=O)c3cccs3)CC2)c(F)c1 | -51.6
CCN(CC)CCn1c(=S)[nH]c2cc3c(cc2c1=O)OCO3 | -24.2
Cc1ccc2nc(C3CCN(C(=O)NCc4ccccc4)CC3)[nH]c2c1 | -30
O=c1cc(-c2ccccc2)[nH]n2cnnc12 | 12.6
CC(=O)N1c2c(cc(Br)cc2S(=O)(=O)N2CCOCC2)CC1C (centres unmarked) | -0.158
COc1ccccc1S(=O)Cc1ccc(C(=O)NCc2ccccc2Cl)o1 (centres unmarked) | -19.5
COc1ccc(-c2nc(CN3CCN(c4cc(C)nc(C)c4)CC3)c(C)o2)c2ccccc12 | -73.6
Cc1ccc(NC(=O)c2cc(S(=O)(=O)N(C)C)ccc2N2CCCC2)cc1S(=O)(=O)N(C)C | -26.5
COCOc1ccc(C=O)c(O)c1 | 7.21
C=CCN1C=C2C(=O)C(C)(OC(=O)C3CCCC3)C(=O)C=C2C=C1c1ccsc1 (centres unmarked) | -19.4
O=c1[nH]c(=S)[nH]c(O)c1N=Nc1cccc(S(=O)(=O)N2CCOCC2)c1 | 9.03
Cc1ccc(C)c2[nH]c(=O)c(CN(Cc3cccs3)C(=S)NCc3ccco3)cc12 | -33
O=C(O)c1ccc(COc2ccccc2/C=C2\NC(=O)N(Cc3ccccc3)C2=O)cc1 | 24.5
CC1Cc2ccccc2N1C(=O)Cn1cnc2ccccc2c1=O (centres unmarked) | 21.8
CCc1nc(SCC(=O)Nc2nnc(CC)s2)c2c(=O)n(C)c(=O)n(C)c2n1 | 4.23
O=C(CCS(=O)(=O)c1cccc2nonc12)Nc1cccc2c1CCCC2 | 4.5
CC[n+]1c(/C=C2\C=C(C)CC(C)C2)sc2ccccc21.[I-] (centres unmarked) | 6.92
Cc1ccc(C(=S)N2CCN(Cc3ccccc3)CC2)cc1 | -42.9

Compound | hERG current change (%, negative = inhibition) at 10uM [%]
N#Cc1c(N)nc2c(c1N)CC(CO)O2 (centres unmarked) | 22.6
CCCn1c2ccccc2c2cnn(CC(=O)NCCCN3CCCC(C)C3)c(=O)c21 (centres unmarked) | -70.8
Cc1ccc(CCNC(=O)C2CCN(S(=O)(=O)c3ccc4c(c3)NC(=O)C(C)S4)CC2)cc1 (centres unmarked) | -2.94
CCOC(=O)C1(Cc2ccccc2C)CCCN(S(=O)(=O)CC)C1 (centres unmarked) | 13.9
C/C(=N\NC(=O)c1nnn(-c2nonc2N)c1CSc1ccc(C)cc1)c1ccco1 | -9.04
COc1cc2c(C(=O)N3CCN(C)CC3)c(C)n(-c3ccccc3)c2cc1Br | -54.7
Cl.O=C(c1ccco1)N1CCN(C(c2ccccc2Cl)c2nnnn2CC2CCCO2)CC1 (centres unmarked) | -12.3
Cc1c(C)n2c(SCC(=O)N3CC(C)OC(C)C3)nnc2[nH]c1=O (centres unmarked) | 9.45
N#C/C(=C\c1ccccc1)C(=O)Nc1ccccn1 | 12.7
O=C(NC(=S)Nc1ccc2ncccc2c1)c1ccccc1 | 2.36
O=C1N(Cc2cccc(Cl)c2)C[C@@H]2C[C@@H](c3cccn3-c3cccnc3)N3CCC[C@@]123 | -35.7
N#CC1(NC(=O)CSc2nc3ccc([N+](=O)[O-])cc3s2)CCCCC1 | -69.5
CCOC(=O)N1CCN(S(=O)(=O)c2ccc(C(=O)N(CCN(CC)CC)c3nc4c(C)cccc4s3)cc2)CC1.Cl | -24.3
CN=C1c2cc3cc(OC)ccc3n2CCN1C.Cl | -53
COC(=O)[C@H]1[C@H]2C[C@H]3c4[nH]c5ccccc5c4CCN3C[C@@H]2CC[C@@H]1O | -12.5
CN(C)CCO[C@@H](c1ccc(Cl)cc1)c1ccccn1.O=C(O)/C=C\C(=O)O | -29.5
Fc1ccccc1CNCCc1ccc2c(c1)OCO2 | -7.43
Cc1ccc(-c2noc(CCC(=O)NCCCN3CCN(c4ccc(F)cc4)CC3)n2)cc1 | -66.8
COC(=O)C1=C(c2ccccc2)C[C@@H]2CC[C@H]1N2C(=O)N1CCCCC1 | -4.4
CCOC(=O)C1(CCOc2ccccc2)CCN(Cc2ccc3nonc3c2)CC1 | -17
O=[N+]([O-])c1ccccc1S(=O)(=O)NCc1ccc(F)cc1 | 7.19
CCC[N+](CC#Cc1ccccc1)(CCC)CC(=O)OCC | -1.25

Compound | hERG current change (%, negative = inhibition) at 10uM [%]
CCOc1cc(/C=C(\C#N)C(N)=O)ccc1OCc1c(C)no[n+]1[O-] | -0.204
COc1ccc(NC(=O)c2cc([N+](=O)[O-])ccc2N2CCCCC2)cc1 | 4.86
COc1ccc(C(CNC(=O)c2oc3ccc(OC)cc3c2C)N2CCCC2)cc1 (centres unmarked) | -67.5
Cc1cccc[n+]1CC(=O)c1ccc(NC(=O)c2ccccc2)cc1.[Br-] | 28.6
C(#Cc1ccccc1)CN1CCN(c2ccccn2)CC1.Cl | -8.88
Cc1csc2nc(CSc3ccc(Cl)cc3)cn12 | -27.3
S=c1[nH]c(-c2ccccc2)cs1 | 66.4
CCOc1c(N2CCCCC2)c(=O)c1=O | 0.507
CS(=O)(=O)N1CCN(c2nc(-c3ccc(F)cc3)cs2)CC1 | -77.2
C/C=C/c1ccc(OCCCCN2CC(C)CC(C)C2)c(OC)c1.O=C(O)C(=O)O (centres unmarked) | -81.6
COc1ccc(C(=O)C2CCCN(C(=O)Cn3ccc(C)n3)C2)cc1OC (centres unmarked) | 19.1
COC(=O)Cn1c(SCc2ccccc2)nc2ccccc21 | -13.8
O=C(NCC1CCCN1S(=O)(=O)c1cccs1)c1ccc([N+](=O)[O-])cc1 (centres unmarked) | -55.2
C[C@H](NC(=O)OCc1ccccc1)C(=O)NNC(=O)[C@H](Cc1ccccc1)NC(=O)OC(C)(C)C | 31.2
COc1ccc2c(c1)C=C(CN1CCC(CO)(CCc3ccccc3)CC1)CO2 | -77.1
CCOC(=O)C1=C(C)N(CCCC(=O)O)C(=O)NC1c1ccccc1OS(=O)(=O)c1ccc(C)cc1 (centres unmarked) | -15.2
CCC(=O)c1ccc(N2CCCC2)c(F)c1 | 6.95
C=C(C)C1Cc2c(C)nn(-c3ccccn3)c2C1 (centres unmarked) | 11
COc1cc(SC)ccc1C(=O)Nc1ccc2c(c1)OCCO2 | -18.4
Cc1cccc(N2CCN(C(=O)CCNS(=O)(=O)c3ccc4c(c3)CCC(=O)N4)CC2)c1C | -44.6
COC(=O)Cc1ccc(NC(=S)NCCO)cc1 | 17.6
CCCc1cc(-n2ccnc2C)n2c(nc3ccccc32)c1C#N | 0.616

Compound | hERG current change (%, negative = inhibition) at 10uM [%]
Cc1cccc(Cl)c1NC(=O)N1CCN(c2ccnc3cc(Cl)ccc23)CC1 | -16.8
Cc1ccnc(NC(=O)C2CCN(S(=O)(=O)c3ccc4ccccc4c3)CC2)c1 | 7.94
C/C(=N\NC(=O)c1ccco1)c1cc2ccccc2o1 | -9.09
CCN(CC)C(=O)CN1CCC(c2nc3cc(C)c(C)cc3[nH]2)CC1 | -15.7
CCOc1cccc2sc(N(CCN(C)C)C(=O)c3cc4ccccc4cc3OC)nc12.Cl | -68.1
CCOCCn1c(CN2CCN(c3ccc(F)cc3)CC2)nc2c1c(=O)n(C)c(=O)n2C | -56.2
Cc1ccc(C)c(Cn2c3ccccc3c3cnn(CC(=O)NCCCN4CCOCC4)c(=O)c32)c1 | -49.7
CCOC(=O)N1CCN(CC(O)COc2c(C)cc(C)cc2C)CC1.Cl (centres unmarked) | -18
Cc1cc([N+](=O)[O-])ccc1NC(=O)CSc1nncn1-c1ccccn1 | -28.1
CCc1cc2ccccc2nc1Cl | 6.29
Cc1ccc(CNC(=O)C2CCCN(c3nn4c(=O)cc(C)nc4s3)C2)cc1 (centres unmarked) | -31.1
CCOc1ncccc1C(=O)N1CCN(c2cc(Cl)ccc2C)CC1 | -4.75
O=C(c1cccs1)N1CCN(c2nc3ccccc3s2)CC1 | 0.757
Cc1ccc(C(=O)Nc2ccccc2C(=O)NCc2ccccc2)cc1 | 5.63
Cc1ccc(S(=O)(=O)N2CCOC2CNC(=O)C(=O)NCCc2ccccc2)cc1 (centres unmarked) | -25.6
COc1ccc(Cl)cc1NC(=O)CCN1CCN(Cc2ccccc2)CC1 | -64.6
CCOC(=O)C1CCCN(C(=O)c2cn(CC(C)C)c(=O)c3cc(OC)c(OC)cc23)C1 (centres unmarked) | 5.47
O=C(/C(=N\Nc1ccc(Br)cc1)Sc1nnnn1-c1ccccc1)c1ccccc1 | 13.8
CCOc1ccc2ncc(S(=O)(=O)c3ccccc3)c(N3CCN(c4ccccc4)CC3)c2c1 | -2.21
Cc1ccc(N2C(=O)C3C4CC(=O)C(c5ccccc54)C3C2=O)cc1C (centres unmarked) | -12.3
